Screening results (PubChem)
A selection: hits, their analogues and other compounds. The true share with any hit is near 19%.
ELG1 DNA repair = blocks ELG1-dependent DNA repair in HEK293T cells. HEK293T ELG1-luciferase reporter, luminescence, 16 h; DNA damage induced by 5-fluorouridine. Potency, µM (doses to about 46.1 µM), inactives show at the highest dose activity change, negative = inhibition, most hits filed as inhibitors. 330,000 compounds, 2.3% hits; also: potency is read from the fitted curve at half-maximal effect; nearly all actives have a fitted effect of over 55% in size
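Luminescence from the luciferase reporter, measured 30 min after ONE-Glo reagent at room temperature, was the read-out. Beforehand, 2,000 cells per well were exposed for 16 hr at 37 °C to 5-fluorouridine together with compound or vehicle.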
HT1080-NT tox = kills 2HG-producing HT-1080-NT fibrosarcoma cells; HT-1080-NT fibrosarcoma viability, CellTiter-Glo ATP luminescence, 48 h; Potency, µM (series often up to 46.1 µM), inactives show at the highest dose activity, negative = less viability, usual class: cytotoxic; 360,000 compounds, 1.6% hits;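 also: NT is the 2HG producing partner of a matched IDH1 knockdown line; potency is read from the fitted curve at half-maximal effect; 0% = DMSO-treated cells and -100% = media-only wells without cells; nearly all actives have a fitted effect of over 55% in size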
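750 cells/well, RPMI + 5% FBS; 2 h settle, compound pin-transfer, 48 h at 37 degrees C. CellTiter-Glo 10 min RT, luminescence. Normalized to DMSO and media-only wells.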
DT40 TDP1 no CPT = qHTS for Inhibitors of human tyrosyl-DNA phosphodiesterase 1 (TDP1): qHTS in cells in absence of CPT. Potency, µM (doses to about 46.2 µM), without a hit: top-dose activity change, negative = growth inhibition, most hits filed as inhibitors. AID 686978, 2013. 420,000 compounds, 15% hits. DT40 Tdp1-/- hTDP1 cells, no CPT, ATP luminescence, 48 h; also: potency is read from the fitted curve at half-maximal effect; nearly all actives have a fitted effect of over 55% in size
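Chicken DT40 Tdp1-/- cells complemented with human TDP1, screened without camptothecin (DMSO vehicle only), 400 cells/well. Compounds pin-transferred, cells incubated at 37 °C for at least 48 hr. Growth read as ATP-dependent luminescence (CellTiter-Glo, 30 min at RT).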
TDP1 cell CPT = DT40-hTDP1 cell growth loss with CPT | chicken DT40 Tdp1-/-;hTDP1 cells + 20 nM CPT, ATP luminescence, 48 h | Potency, µM (titrated, usually from 46.2 µM), for the others: top-dose activity change, negative = growth inhibition, most hits filed as inhibitors | 420,000 compounds, 12% hits | AID 686979; also: potency is read from the fitted curve at half-maximal effect; nearly all actives have a fitted effect of over 55% in size
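Chicken DT40 Tdp1-/- cells complemented with human TDP1, 400 cells/well, exposed to compounds plus 20 nM camptothecin for at least 48 h at 37 C; viability read as ATP content by CellTiter-Glo luminescence.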
IL-1B inflam inh = blocks inflammasome-driven IL-1 beta release; THP-1 LPS/ATP IL-1B secretion, AlphaLISA, 16 h; stronger effect = lower value; activity change, % at 57.5 µM; 360,000 compounds, 4.7% hits; in the data active = activity change below about -50%; inconclusive = mostly about -30% to -49%
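THP-1 cells pretreated 1 hr with compounds (up to 57.5 uM final), then stimulated with LPS (250 ng/mL final) plus ATP (1.25 mM final); secreted IL-1B measured by AlphaLISA after 16 hr, decreased signal indicating inhibition.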
HT1080 IDH1KD tx = HT-1080 IDH1 knockdown cell toxicity (counter line) | HT-1080 IDH1 knockdown viability, ATP luminescence, 48 h | 360,000 compounds, 2% hits | Potency, µM (titrated, usually from 46.1 µM), for inactives: top-dose activity, negative = toxicity, usual class: cytotoxic | AID 686971;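 also: potency is read from the fitted curve at half-maximal effect; 0% = DMSO wells and -100% = cell-free medium wells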
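% activity derives from luminescence (CellTiter-Glo), normalised to DMSO and no-cell wells. HT-1080-IDH1KD cells, 750/well, had 48 h compound exposure at 37 °C.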
Numbers without * were called inactive; ? = inconclusive; . = not tested or not shown; ! = repeats disagree. Unless noted, calls follow the shape of the dose curve; as a rule, active = well fitted curve in the direction sought with a large enough effect; inconclusive = small, poorly fitted or top-dose-only effect, or another doubt; inactive = no such curve, though single readings can be large; an effect the other way counts as inactive or inconclusive. Unless noted, % is scaled to controls: 0 for no effect and ±100 for the full control effect.

SMILES | ELG1 DNA repair | HT1080-NT tox | DT40 TDP1 no CPT | TDP1 cell CPT | IL-1B inflam inh | HT1080 IDH1KD tx
N#Cc1ccc(C(=O)Nc2ccc(Cl)c(-c3nc4cc(Cl)ccc4o3)c2)c(F)c1 | . | . | 18µM* | 23µM* | . | .
Cc1ccc2cc(CN(CC3CCCO3)S(=O)(=O)c3ccccc3)c3nnnn3c2c1 (centres undefined) | -29% | -5% | -29% | 29µM* | -10 | -12%
CS(=O)(=O)c1ccc(Cl)c(NC(=O)CN2C(=O)C3CCCCC3C2=O)c1 (centres undefined) | 11% | -1% | -21% | 7% | 9 | 4%
Cc1cccc(/C=N/NC(=O)c2cc(C)nc3ccccc23)n1 | -4% | 15% | ? | ? | -10 | 0%
c1ccc(CNc2cc(-c3cccnc3)ncn2)cc1 | . | . | -14% | -6% | . | .
COc1ccc(C(=Cc2ccccc2[N+](=O)[O-])C(=O)O)cc1 | . | -4% | -8% | -9% | -7 | -3%
Cc1ccc(-n2c(N)c(C(N)=O)sc2=S)c(C)c1 | 17% | 1% | 26µM* | ? | 0 | 0%
NC(Cc1ccc(Cl)cc1)c1csc(Nc2ccc(C(=O)c3ccccc3)cc2)n1 (centres undefined) | . | ? | 21µM* | 21µM* | 0 | ?
Cc1cccc(C)c1NC(=O)C(C)c1ccc(-c2ccccc2)c(F)c1 (centres undefined) | . | -19% | 16µM* | 23µM* | -4 | -24%
O=C(NCC12CC3CC(CC(C3)C1)C2)c1cc2n(n1)C(C(F)(F)F)CC(c1ccco1)N2 (centres undefined) | -20% | ? | 15µM* | 10µM* | -87* | -22%
O=C1OC/C(=C(/O)c2ccc(Cl)cc2)C1=O | 0% | -2% | -23% | 14% | 11 | -12%
Cc1ccc(C)c(CN2C(=O)c3ccccc3S(=O)(=O)c3ccc(C(=O)N4CCN(c5ccccc5)CC4)cc32)c1 | . | . | -16% | -2% | . | .
O=C1c2ccccc2C(=O)N1CCCc1cn(C[C@H]2CC[C@@H]([C@@H]3CC[C@H](Cn4cc(CCCN5C(=O)c6ccccc6C5=O)nn4)O3)O2)nn1 | ? | 10% | -6% | -4% | -24 | 5%
O=C(NCc1ccccc1CN1CCCC1)c1cc2cc(Cl)ccc2o1 | -11% | -19% | ? | 18µM* | -24 | -7%
CCOC(=O)c1ccc(CNC(=O)C2CCCCC2C(=O)OCC(F)(F)F)o1 (centres undefined) | 8% | 7% | -4% | -10% | 5 | 20%
Cc1cn([C@H]2C[C@H](O)[C@@H](CCC(=O)NCCc3ccc4ccccc4c3)O2)c(=O)[nH]c1=O | . | 3% | -4% | -9% | 22 | 11%
COc1ccc(OCC(=O)Nc2nnc3n2CCS3)cc1 | . | . | -10% | -9% | . | .
O=C(NCc1ccco1)c1cccc2c1C(=O)c1ccc(N3CCC(N4CCCCC4)CC3)cc1S2(=O)=O | . | 5% | -6% | 19% | -22 | 1%
COCCNC(=O)c1cccc(OC2CCN(Cc3ccc(F)c(OC)c3)CC2)c1 | -14% | 9% | -16% | 6% | -17 | -2%
CCSc1nnc(Cn2c(=O)sc3ccccc32)n1C | 1% | 1% | -14% | 13µM* | -5 | 6%
CC(C)Oc1ccc(C(=O)Nc2ccc(S(=O)(=O)N3CCN(C)CC3)cc2)cc1 | ? | -7% | ? | ? | 27 | -13%
CCCn1cc(S(=O)(=O)c2ccc(Cl)cc2)c(=O)c2cc(OC)ccc21 | -12% | 12% | 23µM* | 16µM* | -17 | -16%
COc1ccc(OC)c(NC(=O)Cc2c(C(=O)O)n(C)c3ccc(C)cc23)c1 | . | . | -4% | -30% | . | .
CCN1C(=O)C(O)(CC(=O)/C=C/C=C/c2ccccc2)c2ccccc21 (centres undefined) | 8% | 3% | ? | 23µM* | ? | -1%
CCCCC(=O)NC(=S)Nc1c(C)cc(Br)cc1C | 0% | 1% | 18µM* | 21µM* | 31 | 1%
SMILES | ELG1 DNA repair | HT1080-NT tox | DT40 TDP1 no CPT | TDP1 cell CPT | IL-1B inflam inh | HT1080 IDH1KD tx
O=C1NC(=S)S/C1=C\C=C\c1ccc([N+](=O)[O-])o1 | ? | 5.8µM* | 2.3µM* | 1.6µM* | -98* | 5.2µM*
COc1ccc(Cl)cc1S(=O)(=O)NC(C)C(=O)NCc1ccncc1 (centres undefined) | 0% | 20% | 2% | 9% | 0 | 14%
COC(CNC(=O)CN1CCN(Cc2ccccc2F)C1=O)OC | 1% | 6% | -6% | -5% | 8 | 4%
O=C(CSc1ccc(Cl)cc1)N1CCN(c2ccc([N+](=O)[O-])cc2Cl)CC1 | ? | -2% | 18µM* | ? | -62* | -23%
O=C(OC1CC2CC1[C@H]1CCCCN1C2=O)N1CCN(c2ccccc2)CC1 (some centres undefined) | . | 9% | ? | 2% | 31 | 3%
Cc1cccc(C(O)c2ncc(-c3cccc(C(F)(F)F)c3)[nH]2)c1C (centres undefined) | . | -24% | ? | ? | -12 | ?
Cc1cc([N+](=O)[O-])ccc1NC(=O)c1cncc(Br)c1 | ? | 6% | -17% | 3% | -67* | 27%
CC(C)(C)N1CC(C(=O)Nc2ccc(S(=O)(=O)N3CCCCC3)cc2)CC1=O (centres undefined) | 1% | -7% | 1.6µM* | ? | -11 | 1%
COc1ccc(-c2nc3cc(NC(=O)c4ccc(C)cc4)ccc3o2)cc1Cl | . | . | ? | 21µM* | . | .
COc1ccccc1N1CCN(C(=O)c2oc3c(c2C)C(=O)CC(C)(C)C3)CC1 | 21µM* | -5% | 6.5µM* | 15µM* | -6 | -2%
COc1cc(NC(=O)c2cc(C)no2)c(OC)cc1Cl | -4% | -1% | 1% | 3% | 47 | 0%
COc1cc2c(cc1OC)C(COc1ccccc1OC)N(C(=O)c1ccc(S(=O)(=O)N3CCCC3)cc1)CC2 (centres undefined) | . | . | ? | 16µM* | . | .
Cc1ccc2oc(-c3cc(NC(=O)c4oc5ccccc5c4C)ccc3Cl)nc2c1 | . | . | -81% | 0.016µM* | . | .
COC(=O)Nc1ccc2c(c1)N(C(=O)CCN(C)C)c1ccccc1CC2 | 8% | 12% | 6% | -9% | -57* | -1%
Cn1cc(CCCC(=O)NCc2cccc(Br)c2)c2ccccc21 | . | . | 18µM* | ? | . | .
Cc1cc(Br)ccc1NC(=O)CNC(=O)CNc1cccc([N+](=O)[O-])c1 | -2% | -10% | ? | 21µM* | -24 | -17%
O=Cc1ccc(OCCOc2ccc([N+](=O)[O-])cc2)cc1 | -1% | 2% | -16% | ? | 0 | -1%
CC(NC1c2ccccc2-c2ccccc21)c1ccccc1 (centres undefined) | 10% | -18% | ? | ? | 0 | -13%
